Shown are actives, neighbours in structure and some others; about 3% of the full set was active somewhere.
PMP22 txn = PMP22 gene transcription modulation; 43,000 tested, 2% active; S16 Pmp22-F2sN Schwann cells, FLuc/NLuc coincidence luminescence, 24 h; Potency, µM (highest dose often 57.5 µM), without a hit: top-dose activity change, negative = inhibition, usual class: inhibitors; active = clear falling dose curves in both reporters; inconclusive = both reporters move, but less clearly or upward; inactive = either reporter flat; the % is the NLuc reporter signal; note: potency is the fitted concentration of half-maximal effect; % is set by controls: 0 for no effect and ±100 for the full control effect
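Rat S16 Pmp22-F2sN cells, 500-1,000/well in phenol red-free DMEM + 10% FBS, compound-treated 24 h (37C, 5% CO2). Luminescence: FLuc read, Stop&Glo added, NLuc read.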
S16 viability = cytotoxicity in S16 Pmp22-F2sN Schwann cells. S16 Pmp22-F2sN Schwann cells viability, CellTiter-Glo, 24 h. 43,000 tested, 0.48% active. Potency, µM (series often up to 57.5 µM), for the others: at the top dose activity change, negative = cytotoxicity, hits mostly cytotoxic; note: potency is the fitted concentration of half-maximal effect; % is set by controls: 0 for no effect and ±100 for the full control effect; nearly all actives have a fitted effect of over 65% in size
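Viability was measured by CellTiter-Glo luminescence (15 min, room temperature). This followed 24 h at 37 °C of compound exposure (23 nL pin transfer) in S16 Pmp22-F2sN Schwann cells, 500-1,000 per well.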
pS6 MEF inh = mTORC1 pathway inhibition measured by phospho-rpS6; Tsc2-/- p53-/- MEF, phospho-rpS6 immunofluorescence/PI, 24 h; Potency, µM (highest dose often 38.3 µM), for inactives: top-dose activity change, negative = inhibition, most hits filed as inhibitors; 44,000 tested, 0.78% active; AID 493208;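 note: potency is the fitted concentration of half-maximal effect; plate controls were DMSO for no effect and rapamycin for full effect; nearly all actives have a fitted effect of over 50% in size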
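Tsc2-/-, p53-/- MEFs (empty-vector stable line) in DMEM + 10% FBS were treated with compounds 24 h at 37 degree Celsius, fixed, and immunostained for phospho-rpS6 (Alexa-488) with propidium iodide counterstain. Laser-scanning cytometry gave % positive cells, normalized against 7.5 nM rapamycin and DMSO.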
p53null 32C tox = p53 null cell cytotoxicity, permissive temperature | Potency, µM (doses to about 46.1 µM), without a hit: at the top dose activity change, negative = cytotoxicity, most hits filed as cytotoxic | H1299-neo p53 null cells, ATP luminescence, 24 h, 32C | AID 903 | 55,000 tested, 0.62% active;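 note: potency is the fitted concentration of half-maximal effect; 0% = DMSO only and -100% = full killing by 100 µM tamoxifen; nearly all actives have a fitted effect of over 55% in size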
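Cytotoxicity: H1299-neo (no p53), 32C, 24 h treatment. Concentrations up to 46 uM. Readout cellular ATP, luminescence. Normalization to DMSO basal and tamoxifen 100 uM maximal kill.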
OvCa metastasis = inhibitors of ovarian cancer cell adhesion and invasion in omental model. AID 1963576. Potency, µM (series often up to 45.8 µM), for inactives: at the top dose activity change, negative = inhibition, usual class: inhibitors. 46,000 tested, 0.1% active. SKOV3ip1-GFP adhesion/invasion on 3D omental model, fluorescence;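 note: potency is the fitted concentration of half-maximal effect; plate controls were DMSO wells for no effect and tomatine positive control wells for full effect; nearly all actives have a fitted effect of over 65% in size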
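Adhesion/invasion was scored as fixed GFP-labeled SKOV3ip1 cell counts (488/509 nm), normalized to DMSO and tomatine controls. Cancer cells in serum-free medium, with four compound doses (0.36-46 umol/L), sat 2 hr at RT then 16 hr at 37 C on a 48 hr fibroblast/mesothelial/ECM culture.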
p53null 39C tox = p53 null cell cytotoxicity, nonpermissive temperature; 55,000 tested, 0.97% active; H1299 p53-null (neo) cells, 39C, ATPlite viability, 24 h; Potency, µM (top dose mostly 46.1 µM), for the others: at the top dose activity, negative = cell killing, hits mostly cytotoxic;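 note: potency is the fitted concentration of half-maximal effect; 0% = DMSO only and -100% = full killing by 100 µM tamoxifen; nearly all actives have a fitted effect of over 50% in size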
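Concentration-response (up to 46 uM) was run for 24 h at the nonpermissive 39C on H1299-p53A138V or H1299-neo cells. ATP content was measured with ATPlite luminescence. AC50 values were Hill-modeled after normalizing between DMSO and 100 uM tamoxifen killing.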
NLuc sat counter = inhibits NanoLuc at saturating substrate, PMP22 counter-screen | shares compounds with PMP22 txn | 690 tested, 4% active | Potency, µM (titrated, usually from 57.5 µM), for inactives: top-dose activity change, negative = inhibition, actives largely listed as inhibitors | AID 1508638 | Secreted NLuc enzyme (filtered S16 cell medium), Nano-Glo luminescence; note: potency is the fitted concentration of half-maximal effect; % is set by controls: 0 for no effect and ±100 for the full control effect
NLuc Km counter = counter-screen for PMP22 expression modulators: NanoLuc inhibition at Km; shares compounds with PMP22 txn; secreted NLuc enzyme, coelenterazine luminescence, Km conditions; Potency, µM (titrated, usually from 57.5 µM), inactives show top-dose activity change, negative = inhibition, usual class: inhibitors; 690 tested, 5% active; note: potency is the fitted concentration of half-maximal effect; % is set by controls: 0 for no effect and ±100 for the full control effect
FLuc counter = counter-screen for PMP22 expression modulators: firefly luciferase inhibition. shares compounds with PMP22 txn. purified P. pyralis FLuc, luminescence, 10 min. Potency, µM (titrated, usually from 57.5 µM), for inactives: at the top dose activity, negative = inhibition, most hits filed as inhibitors. 690 tested, under 10 active; note: % of control where 0% means no effect
Target sequence (P08659 whole entry, looked up): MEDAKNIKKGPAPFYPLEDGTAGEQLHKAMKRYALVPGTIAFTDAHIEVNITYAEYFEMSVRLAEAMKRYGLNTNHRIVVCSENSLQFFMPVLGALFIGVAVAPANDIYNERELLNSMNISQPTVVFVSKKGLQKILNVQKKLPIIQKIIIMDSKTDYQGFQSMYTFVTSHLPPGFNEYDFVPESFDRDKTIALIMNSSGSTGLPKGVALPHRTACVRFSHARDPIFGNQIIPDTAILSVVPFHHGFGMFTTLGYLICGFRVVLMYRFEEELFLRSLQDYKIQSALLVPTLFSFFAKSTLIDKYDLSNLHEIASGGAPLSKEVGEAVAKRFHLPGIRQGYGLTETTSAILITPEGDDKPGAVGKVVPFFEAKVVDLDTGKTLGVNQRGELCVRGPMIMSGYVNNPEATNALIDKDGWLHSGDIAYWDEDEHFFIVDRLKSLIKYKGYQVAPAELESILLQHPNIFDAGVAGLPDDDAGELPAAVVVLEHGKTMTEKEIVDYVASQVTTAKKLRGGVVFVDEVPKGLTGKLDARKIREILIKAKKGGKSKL
S16 F2sN tox cnf = confirmation of cytotoxicity in S16 Pmp22-F2sN Schwann cells (luciferase reporters placed in the Pmp22 gene) | shares compounds with PMP22 txn | S16 Schwann cells viability, CellTiter-Glo ATP luminescence, 24 h | Potency, µM (series often up to 57.5 µM), for the others: at the top dose activity change, negative = viability loss, actives largely listed as cytotoxic | 690 tested, 7% active; note: potency is the fitted concentration of half-maximal effect; % is set by controls: 0 for no effect and ±100 for the full control effect
PMP22 txn conf = confirmation of modulators of PMP22 gene transcription in S16 cells. shares compounds with PMP22 txn. S16 Schwann cells Pmp22-F2sN, dual luciferase, 24 h. Potency, µM (doses to about 57.5 µM), for inactives: at the highest dose activity change, negative = inhibition, usual class: inhibitors. 690 tested, 22% active. AID 1508646; active = clear falling dose curves in both reporters; inconclusive = both reporters move, but less clearly or upward; inactive = either reporter flat; the % is the FLuc reporter signal; note: potency is the fitted concentration of half-maximal effect
Starred values were filed as active, the others as inactive; i = inactive; ? = inconclusive; · = no result given; [ ] = dose if it differs, or a comment. Unless noted, calls come from the whole dose curve; as a rule, active = well fitted curve in the direction sought with a large enough effect; inconclusive = small, poorly fitted or top-dose-only effect, or another doubt; inactive = no such curve, though single readings can be large; an effect the other way counts as inactive or inconclusive.

SMILES | PMP22 txn | S16 viability | pS6 MEF inh | p53null 32C tox | OvCa metastasis | p53null 39C tox | NLuc sat counter | NLuc Km counter | FLuc counter | S16 F2sN tox cnf | PMP22 txn conf
Nc1ccc2nc(-c3cccs3)[nH]c2c1 | · | · | · | ? | · | -20% | · | · | · | · | ·
Cc1ccc(NS(=O)(=O)c2cc(Br)cc3c2N(C(=O)C2CC2)CC3)cc1C | 8.9µM* | ? | -13% | 20% | i | -8% | ? | -7% | -1% | ? | ?
CCOC(=O)c1cccc(NC(=O)c2cc3cc4ccc(C)cc4nc3s2)c1 | 11µM* | 13% | -2% | -1% | i | -17% | -5% | 0% | -17% | ? | 19µM*
CCN(Cc1ccccc1)C(=O)Cn1c(=O)n(-c2cccc(C)c2)c(=O)c2c1c1cc(OC)ccc1n2C | ? | 17% | 7% | 14% | -2% | 5% | · | · | · | · | ·
COc1ccc(NC(=O)c2oc3ccccc3c2NC(=O)c2cccc(F)c2)c(OC)c1 | ? | 19% | 6% | -7% | i | 3% | · | · | · | · | ·
O=S(=O)(c1ccc(-c2csc(=Nc3ccc(OC(F)(F)Cl)cc3)n2CCCO)cc1)N1CCCC1 | 15µM* | ? | ? | -5%[9.22 µM] | ? | 22% | 0% | -2% | -10% | 22µM* | 19µM*
CCOC(=O)c1cc2c(=O)n3ccccc3nc2n(CC2CCCO2)c1=NC(=O)c1cccc(C(F)(F)F)c1 (centres undefined) | 4.9µM* | 1% | -20% | -5% | i | 1% | -19% | ? | 9% | 5% | ?
CC(=O)Nc1cccc(-c2nnc(SCC(=O)c3cc([N+](=O)[O-])ccc3Br)o2)c1 | 12µM* | ? | ? | -8% | -1% | ? | 11µM* | 12µM* | ? | 9% | 17µM*
CCOc1ccc(NC(=O)NC(C)c2c(-n3cccc3)sc3c2CCN(CC)C3)cc1 (centres undefined) | 15µM* | -19% | -9% | 1% | i | -5% | ? | -20% | 4% | -20% | -28%
Oc1cc(-c2nc(-c3ccccc3)[nH]c2-c2ccncc2)ccc1Cl | · | · | · | · | -11% | · | · | · | · | · | ·
NC(N)=Nc1nc(CSCCC(N)=NS(N)(=O)=O)cs1 | · | · | · | · | 13% | · | · | · | · | · | ·

From PubChem
